This passage reports growth inhibition results from PubChem BioAssay (NCI).

Where “and” joins values, the source holds several entries; their conditions need not be identical. Equal values may be shown once. Compounds without any hit were thinned out: in the full panel of roughly 79,000, 15% have a hit. A structure can be active in one record and inactive in another. Calls of active or inactive are those of the source. Cut-off read from the data, not from the text of the source: active = growth inhibition above about 70%; inactive = the rest.

Test [1] can be described thus: NCI Yeast Anticancer Drug Screen. Data for the rad50 strain (AID 155).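 Note: 0% = growth of vehicle-only cultures of the same strain.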 Particulars: S. cerevisiae rad50 strain growth inhibition, stronger effect = higher value. In a few lines:
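Genetically altered yeast (DNA repair pathway); compound treatment; growth inhibition vs vehicle ctrl.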

The nature of test [2]: NCI Yeast Anticancer Drug Screen. Data for the mec2-1 strain (AID 157). Particulars: S. cerevisiae mec2-1 strain, stronger effect = higher value. In a few lines:
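Compounds were applied to mec2-1 yeast cells. Their growth was then compared with that of vehicle-treated cultures to give growth inhibition.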

The nature of test [3]: NCI Yeast Anticancer Drug Screen. Data for the sgs1 mgt1 strain (AID 161).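 Note: 0% = growth of cultures given vehicle only.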 Particulars: S. cerevisiae sgs1 mgt1 strain, stronger effect = higher value. In a few lines: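 This yeast growth screen uses a strain with defined DNA-repair lesions; compound-treated growth is compared with vehicle-treated growth.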
The nature of test [4]: NCI Yeast Anticancer Drug Screen. Data for the cln2 rad14 strain (AID 165).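 Note: 0% = growth equal to vehicle treated cultures.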 Particulars: S. cerevisiae cln2 rad14 strain, stronger effect = higher value. An outline of the steps:
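Strain: cln2 rad14 yeast, altered in cell cycle control and DNA damage repair. Read-out: growth inhibition vs vehicle.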

A short description of test [5]: NCI Yeast Anticancer Drug Screen. Data for the bub3 strain (AID 167). As to conditions: S. cerevisiae bub3 mutant strain, stronger effect = higher value. An outline of the steps: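 Yeast carrying a defined mutation is treated with each compound, and growth is compared with that of vehicle-exposed cells to give inhibition.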
Test [6] can be described thus: NCI Yeast Anticancer Drug Screen. Data for the mlh1 rad18 strain (AID 175). As to conditions: S. cerevisiae mlh1 rad18 strain growth inhibition, stronger effect = higher value. In a few lines: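 A repair-deficient yeast strain is exposed to test compound, and growth is scored relative to vehicle-treated controls.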
Setting [7] is: at 5.0 µM (retest, dose inferred, filed as 0.5).
[8] abbreviates: at 50.0 µM (retest, dose inferred, filed as 5.0).

Consider `CC[C@@]1(O)C[C@H](OC2CC(N(C)C)C(OC3CC(O)C(OC4CCC(=O)C(C)O4)C(C)O3)C(C)O2)c2c(cc3c(c2O)C(=O)c2c(O)ccc(O)c2C3=O)[C@H]1C(=O)OC` (some centres not stated), for which the growth inhibition in test [1] (setting [7]) was 95% (active) and 89% (active); in test [1] (setting [8]) it was 98% (active); in test [1] (at 50.0 µM) it was 88.1% (active) and 91.8% (active); in test [2] (setting [7]) it was 95% (active) and 78% (active); in test [2] (setting [8]) it was 99% (active); in test [2] (at 50.0 µM), 91.2% (active) and 93.5% (active). Besides, the growth inhibition was 95% (active) and 87% (active) in test [3] (setting [7]); 99% (active) and 98% (active) in test [3] (setting [8]); 89.8% (active) and 92.3% (active) in test [3] (at 50.0 µM); 91% (active) and 71% (active) in test [4] (setting [7]); 97% (active) in test [4] (setting [8]); 88.7% (active) and 91.2% (active) in test [4] (at 50.0 µM). Besides, the growth inhibition in test [5] (setting [7]) was 92% (active) and 67% (inactive); in test [5] (setting [8]), 98% (active); in test [5] (at 50.0 µM) it was 89.3% (active) and 92.3% (active); in test [6] (setting [7]), 96% (active) and 80% (active); in test [6] (setting [8]), 98% (active); in test [6] (at 50.0 µM), 88.2% (active) and 91.7% (active).
As to `Nc1cc(Cl)ccc1C(=O)c1ccccc1Cl`, the growth inhibition is -1% (inactive) in test [1] (setting [7]); 98% (active) in test [1] (setting [8]); 98.8% (active) in test [1] (at 50.0 µM); -4% (inactive) in test [2] (setting [7]); 99% (active) in test [2] (setting [8]); 99% (active) in test [2] (at 50.0 µM). For the same molecule, the growth inhibition was 2% (inactive) in test [3] (setting [7]); 98% (active) in test [3] (setting [8]); 98.8% (active) in test [3] (at 50.0 µM); -6% (inactive) in test [4] (setting [7]); 98% (active) in test [4] (setting [8]); 96.8% (active) in test [4] (at 50.0 µM). The growth inhibition in test [5] (setting [7]) was -9% (inactive); in test [5] (setting [8]), 98% (active); in test [5] (at 50.0 µM), 98% (active); in test [6] (setting [7]) it was -4% (inactive); in test [6] (setting [8]) it was 99% (active); in test [6] (at 50.0 µM), 98.2% (active).
Turning to `O=S(=O)(F)c1ccc(Cl)cc1C[P+](c1ccccc1)(c1ccccc1)c1ccccc1`, the growth inhibition was 20% (inactive) in test [1] (setting [7]); 77% (active) in test [1] (setting [8]); 45.9% (inactive) in test [1] (at 50.0 µM); 22% (inactive) in test [2] (setting [7]); 82% (active) in test [2] (setting [8]); 19.9% (inactive) in test [2] (at 50.0 µM). Moreover, the growth inhibition in test [3] (setting [7]) was 13% (inactive); in test [3] (setting [8]), 76% (active); in test [3] (at 50.0 µM) it was 53.5% (inactive); in test [4] (setting [7]), 0% (inactive); in test [4] (setting [8]) it was 54% (inactive); in test [4] (at 50.0 µM), 11.1% (inactive). Further, the growth inhibition in test [5] (setting [7]) was 12% (inactive); in test [5] (setting [8]), 82% (active); in test [5] (at 50.0 µM) it was 38.2% (inactive); in test [6] (setting [7]), 20% (inactive); in test [6] (setting [8]), 86% (active); in test [6] (at 50.0 µM) it was 69% (inactive).
In the case of `Clc1c(CI)ccc(CI)c1Cl`, the growth inhibition was 22% (inactive) in test [1] (setting [7]); 79% (active) in test [1] (setting [8]); 98.7% (active) in test [1] (at 50.0 µM); 60% (inactive) in test [2] (setting [7]); 90% (active) in test [2] (setting [8]); 97.2% (active) in test [2] (at 50.0 µM). Also, the growth inhibition in test [3] (setting [7]) is 17% (inactive); in test [3] (setting [8]) it was 74% (active); in test [3] (at 50.0 µM), 98.7% (active); in test [4] (setting [7]), 34% (inactive); in test [4] (setting [8]), 85% (active); in test [4] (at 50.0 µM) it was 54.3% (inactive). Also, the growth inhibition is 62% (inactive) in test [5] (setting [7]); 89% (active) in test [5] (setting [8]); 87.2% (active) in test [5] (at 50.0 µM); 82% (active) in test [6] (setting [7]); 96% (active) in test [6] (setting [8]); 97.5% (active) in test [6] (at 50.0 µM).
Regarding `[CH3][Sn]([Br])([Br])[CH2]CCCBr`, the growth inhibition is 22% (inactive) in test [1] (setting [7]); 95% (active) in test [1] (setting [8]); 89.7% (active) in test [1] (at 50.0 µM); 10% (inactive) in test [2] (setting [7]); 94% (active) in test [2] (setting [8]); 93.4% (active) in test [2] (at 50.0 µM). Besides, the growth inhibition in test [3] (setting [7]) was 23% (inactive); in test [3] (setting [8]), 97% (active); in test [3] (at 50.0 µM) it was 73.2% (active); in test [4] (setting [7]), 7% (inactive); in test [4] (setting [8]), 93% (active); in test [4] (at 50.0 µM), 86.1% (active). The growth inhibition in test [5] (setting [7]) was 13% (inactive); in test [5] (setting [8]), 93% (active); in test [5] (at 50.0 µM), 90.7% (active); in test [6] (setting [7]), 27% (inactive); in test [6] (setting [8]), 86% (active); in test [6] (at 50.0 µM), 85.1% (active).
In the case of `O=C(O)CCCC1CCCCC1`, the growth inhibition was 0% (inactive) in test [1] (setting [7]); 39% (inactive) in test [1] (setting [8]); 55.1% (inactive) and 57% (inactive) in test [1] (at 50.0 µM); -2% (inactive) in test [2] (setting [7]); 21% (inactive) in test [2] (setting [8]); 37.4% (inactive) and 12.7% (inactive) in test [2] (at 50.0 µM). Further, the growth inhibition in test [3] (setting [7]) is 4% (inactive); in test [3] (setting [8]), 43% (inactive); in test [3] (at 50.0 µM), 43% (inactive) and 44.3% (inactive); in test [4] (setting [7]) it was 4% (inactive); in test [4] (setting [8]), 27% (inactive); in test [4] (at 50.0 µM), 38.4% (inactive) and 46.7% (inactive). Besides, the growth inhibition in test [5] (setting [7]) is -1% (inactive); in test [5] (setting [8]), 52% (inactive); in test [5] (at 50.0 µM) it was 30.5% (inactive) and 62.9% (inactive); in test [6] (setting [7]), 2% (inactive); in test [6] (setting [8]), 51% (inactive); in test [6] (at 50.0 µM), 8.95% (inactive) and 79.8% (active).
Regarding `C[N+](C)(C)CC1CCC(C[N+](C)(C)C)C1=O` (configuration not stated), the growth inhibition in test [1] (setting [7]) is -1% (inactive); in test [1] (setting [8]) it was 6% (inactive); in test [1] (at 50.0 µM) it was -1.75% (inactive); in test [2] (setting [7]) it was 11% (inactive); in test [2] (setting [8]) it was 26% (inactive); in test [2] (at 50.0 µM) it was -1.05% (inactive). The growth inhibition in test [3] (setting [7]) was 0% (inactive); in test [3] (setting [8]) it was -47% (inactive); in test [3] (at 50.0 µM) it was -4.05% (inactive); in test [4] (setting [7]), -7% (inactive); in test [4] (setting [8]), 5% (inactive); in test [4] (at 50.0 µM), 16.3% (inactive). In addition, the growth inhibition in test [5] (setting [7]) was -2% (inactive); in test [5] (setting [8]) it was 6% (inactive); in test [5] (at 50.0 µM), 27.5% (inactive); in test [6] (setting [7]), -3% (inactive); in test [6] (setting [8]) it was 3% (inactive); in test [6] (at 50.0 µM) it was -14.2% (inactive).
Regarding `Oc1c(Cl)cc(Cl)cc1Cl`, the growth inhibition is -1% (inactive) in test [1] (setting [7]); 94% (active) in test [1] (setting [8]); 86.5% (active) in test [1] (at 50.0 µM); -6% (inactive) in test [2] (setting [7]); 67% (inactive) in test [2] (setting [8]); 78% (active) in test [2] (at 50.0 µM). In addition, the growth inhibition in test [3] (setting [7]) is -1% (inactive); in test [3] (setting [8]) it was 64% (inactive); in test [3] (at 50.0 µM), 94.8% (active); in test [4] (setting [7]), -8% (inactive); in test [4] (setting [8]), 55% (inactive); in test [4] (at 50.0 µM), 54.9% (inactive). In addition, the growth inhibition was -13% (inactive) in test [5] (setting [7]); 90% (active) in test [5] (setting [8]); 78.5% (active) in test [5] (at 50.0 µM); -5% (inactive) in test [6] (setting [7]); 94% (active) in test [6] (setting [8]); 95.8% (active) in test [6] (at 50.0 µM).
As to `C/C(=C\c1ccc2c(c1)OCO2)[N+](=O)[O-]`, the growth inhibition in test [1] (setting [7]) is 93% (active); in test [1] (setting [8]), 98% (active); in test [1] (at 50.0 µM), 98.2% (active); in test [2] (setting [7]), 7% (inactive); in test [2] (setting [8]) it was 100% (active); in test [2] (at 50.0 µM), 73.5% (active). Further, the growth inhibition in test [3] (setting [7]) is 16% (inactive); in test [3] (setting [8]) it was 97% (active); in test [3] (at 50.0 µM) it was 83.4% (active); in test [4] (setting [7]), -6% (inactive); in test [4] (setting [8]), 99% (active); in test [4] (at 50.0 µM), 40.1% (inactive). Moreover, the growth inhibition in test [5] (setting [7]) is 10% (inactive); in test [5] (setting [8]), 96% (active); in test [5] (at 50.0 µM) it was 51% (inactive); in test [6] (setting [7]), 11% (inactive); in test [6] (setting [8]), 99% (active); in test [6] (at 50.0 µM), 70.8% (active).
